# From PubChem BioAssay AID1159580 (chemical genetic matrix, 2015)
# Values joined by “and” are separate entries in the source; they are usually repeats but may differ in a detail not shown here. Identical values can stand only once. In all, about 5,500 compounds went through this assay and about 2,000 (36%) were called active. About 18% were inconclusive and are not listed. The list shows a part of the results. A number with no mark means an inactive call. Rule as the data show it: active = normalized growth mostly below about 0.91 (no sharp cut-off); inconclusive = no clear call, values can overlap the other calls; inactive = mostly above about 0.92.
# Assay: chemical genetic growth profiling, strain panel (AID 1159580);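 also: tested at 20 µM; growth read once vehicle control cultures reached saturation at 30 °C; 1 = growth at the plate median or of vehicle wells; lower values mean less growth of the strain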
# Conditions: S. cerevisiae deletion strains, growth OD
smiles,measurement,setting,value
CC(=O)O[C@]1(C)CC[C@@]23CC1C(C)(C)[C@@H]2CC[C@H]3C,normalized growth,"locus YAL013W, strain DEP1, active compounds read low",1
same,normalized growth,"locus YAL021C, strain ccr4, active compounds read low",0.985
same,normalized growth,"locus YAL026C, strain drs2, active compounds read low",0.979
same,normalized growth,"locus YAL030W, strain snc1, active compounds read low",0.98
same,normalized growth,"locus YBL061C, strain skt5, active compounds read low",0.967
same,normalized growth,"locus YBR009C, strain hhf1, active compounds read low",0.968
same,normalized growth,"locus YBR021W, strain FUR4, active compounds read low",0.954
same,normalized growth,"locus YBR023C, strain chs3, active compounds read low",0.961
same,normalized growth,"locus YBR171W, strain sec66, active compounds read low",0.969
same,normalized growth,"locus YBR229C, strain ROT2, active compounds read low",1
same,normalized growth,"locus YBR231C, strain swc5, active compounds read low",0.998
same,normalized growth,"locus YBR279W, strain paf1, active compounds read low",0.979
same,normalized growth,"locus YCL011C, strain gbp2, active compounds read low",0.975
same,normalized growth,"locus YCL016C, strain dcc1, active compounds read low",0.976
same,normalized growth,"locus YCL029C, strain bik1, active compounds read low",1.03
same,normalized growth,"locus YCL061C, strain MRC1, active compounds read low",0.985
same,normalized growth,"locus YCL069W, strain vba3, active compounds read low",0.976
same,normalized growth,"locus YCR088W, strain abp1, active compounds read low",0.978
same,normalized growth,"locus YDL005C, strain med2, active compounds read low",0.967
same,normalized growth,"locus YDL035C, strain GPR1, active compounds read low",0.964
same,normalized growth,"locus YDL040C, strain nat1, active compounds read low",0.972
same,normalized growth,"locus YDL074C, strain BRE1, active compounds read low",0.958
same,normalized growth,"locus YDL101C, strain DUN1, active compounds read low",0.981
same,normalized growth,"locus YDL185W, strain tfp1, active compounds read low",1.02
same,normalized growth,"locus YDL192W, strain arf1, active compounds read low",0.971
same,normalized growth,"locus YDR001C, strain nth1, active compounds read low",0.977
same,normalized growth,"locus YDR069C, strain doa4, active compounds read low",0.974
same,normalized growth,"locus YDR101C, strain arx1, active compounds read low",1.02
same,normalized growth,"locus YDR137W, strain rgp1, active compounds read low",0.944
same,normalized growth,"locus YDR159W, strain sac3, active compounds read low",0.986
same,normalized growth,"locus YDR162C, strain NBP2, active compounds read low",0.905
same,normalized growth,"locus YDR195W, strain ref2",0.995
same,normalized growth,"locus YDR297W, strain sur2, active compounds read low",0.96
same,normalized growth,"locus YDR318W, strain mcm21, active compounds read low",0.972
same,normalized growth,"locus YDR334W, strain swr1, active compounds read low",0.974
same,normalized growth,"locus YDR335W, strain msn5, active compounds read low",0.975
same,normalized growth,"locus YDR388W, active compounds read low",1.01
same,normalized growth,"locus YDR392W, strain spt3, active compounds read low",0.964
same,normalized growth,"locus YDR502C, strain sam2, active compounds read low",0.979
same,normalized growth,"locus YEL003W, strain gim4, active compounds read low",0.977
same,normalized growth,"locus YEL037C, strain rad23, active compounds read low",0.975
same,normalized growth,"locus YEL061C, strain CIN8 (second series), active compounds read low",0.981
same,normalized growth,"locus YEL061C, strain CIN8, active compounds read low",0.996
same,normalized growth,"locus YER015W, strain faa2, active compounds read low",0.974
same,normalized growth,"locus YER016W, strain bim1, active compounds read low",0.966
same,normalized growth,"locus YER110C, active compounds read low",1.02
same,normalized growth,"locus YER111C, strain swi4, active compounds read low",0.967
same,normalized growth,"locus YER155C, strain BEM2 (second series), active compounds read low",0.974
same,normalized growth,"locus YER155C, strain BEM2, active compounds read low",0.95
same,normalized growth,"locus YER167W, strain BCK2, active compounds read low",0.982
same,normalized growth,"locus YFR010W, strain ubp6, active compounds read low",0.994
same,normalized growth,"locus YGL078C, strain dbp3, active compounds read low",1.01
same,normalized growth,"locus YGL086W, strain mad1, active compounds read low",1.02
same,normalized growth,"locus YGL167C, strain pmr1, active compounds read low",0.977
same,normalized growth,"locus YGL173C, strain kem1, active compounds read low",0.975
same,normalized growth,"locus YGL227W, strain vid30, active compounds read low",0.969
same,normalized growth,"locus YGL240W, strain doc1, active compounds read low",1.01
same,normalized growth,"locus YGL248W, strain PDE1, active compounds read low",0.934
same,normalized growth,"locus YGL253W, strain hxk2, active compounds read low",0.981
same,normalized growth,"locus YGR078C, strain PAC10, active compounds read low",0.946
same,normalized growth,"locus YGR135W, strain pre9, active compounds read low",0.985
same,normalized growth,"locus YGR252W, strain gcn5, active compounds read low",0.867
same,normalized growth,"locus YHR013C, strain ard1, active compounds read low",0.959
same,normalized growth,"locus YHR027C, strain rpn1, active compounds read low",0.986
same,normalized growth,"locus YHR030C, strain SLT2, active compounds read low",0.964 and 0.917
same,normalized growth,"locus YHR079C, strain IRE1 (second series), active compounds read low",1.01
same,normalized growth,"locus YHR079C, strain IRE1, active compounds read low",0.951
same,normalized growth,"locus YHR094C, strain hxt1, active compounds read low",1.01
same,normalized growth,"locus YHR129C, strain ARP1, active compounds read low",0.978
same,normalized growth,"locus YHR142W, strain chs7, active compounds read low",0.967
same,normalized growth,"locus YHR200W, strain rpn10, active compounds read low",1
same,normalized growth,"locus YIL066C, strain RNR3, active compounds read low",0.973
same,normalized growth,"locus YIL073C, strain SPO22, active compounds read low",0.923
same,normalized growth,"locus YIL125W, strain kgd1, active compounds read low",1.01
same,normalized growth,"locus YIR030C, strain dcg1, active compounds read low",0.997
same,normalized growth,"locus YJL092W, strain hpr5, active compounds read low",0.983
same,normalized growth,"locus YJL095W, strain BCK1 (second series), active compounds read low",0.981
same,normalized growth,"locus YJL095W, strain BCK1, active compounds read low",0.84 and 0.968
same,normalized growth,"locus YJL115W, strain asf1, active compounds read low",0.975
same,normalized growth,"locus YJL129C, strain trk1, active compounds read low",0.981
same,normalized growth,"locus YJL134W, strain LCB3, active compounds read low",1.01
same,normalized growth,"locus YJL154C, strain vps35, active compounds read low",0.962
same,normalized growth,"locus YJL164C, strain tpk1, active compounds read low",0.978
same,normalized growth,"locus YJL166W, strain qcr8, active compounds read low",0.978
same,normalized growth,"locus YJL168C, strain set2, active compounds read low",1.01
same,normalized growth,"locus YJL187C, strain SWE1 (second series), active compounds read low",0.97
same,normalized growth,"locus YJR043C, strain POL32, active compounds read low",0.995
same,normalized growth,"locus YJR066W, strain TOR1, active compounds read low",0.958
same,normalized growth,"locus YJR075W, strain HOC1, active compounds read low",0.956
same,normalized growth,"locus YKL009W, strain mrt4, active compounds read low",1.08
same,normalized growth,"locus YKL068W, active compounds read low",0.998
same,normalized growth,"locus YKL085W, strain MDH1 (second series), active compounds read low",1
same,normalized growth,"locus YKL085W, strain MDH1, active compounds read low",1
same,normalized growth,"locus YKL160W, strain elf1, active compounds read low",0.968
same,normalized growth,"locus YKL190W, strain CNB1, active compounds read low",1
same,normalized growth,"locus YKR001C, strain vps1, active compounds read low",0.98
same,normalized growth,"locus YKR026C, strain gcn3, active compounds read low",0.974
same,normalized growth,"locus YKR091W, strain srl3, active compounds read low",0.974
same,normalized growth,"locus YLL001W, strain dnm1, active compounds read low",0.978
same,normalized growth,"locus YLL026W, active compounds read low",0.971
same,normalized growth,"locus YLL041C, strain sdh2, active compounds read low",0.973
same,normalized growth,"locus YLR027C, strain aat2, active compounds read low",0.964
same,normalized growth,"locus YLR039C, strain RIC1, active compounds read low",0.853
same,normalized growth,"locus YLR058C, strain SHM2, active compounds read low",0.974
same,normalized growth,"locus YLR102C, strain apc9, active compounds read low",1.01
same,normalized growth,"locus YLR113W, strain HOG1, active compounds read low",0.911
same,normalized growth,"locus YLR221C, strain rsa3, active compounds read low",0.977
same,normalized growth,"locus YLR258W, strain gsy2, active compounds read low",0.957
same,normalized growth,"locus YLR262C, strain YPT6 (second series), active compounds read low",0.987
same,normalized growth,"locus YLR262C, strain YPT6, active compounds read low",0.848
same,normalized growth,"locus YLR268W, strain sec22, active compounds read low",1.03
same,normalized growth,"locus YLR320W, strain mms22, active compounds read low",0.981
same,normalized growth,"locus YLR330W, strain CHS5, active compounds read low",1
same,normalized growth,"locus YLR342W, strain FKS1 (second series), active compounds read low",1
same,normalized growth,"locus YLR342W, strain FKS1, active compounds read low",0.995
same,normalized growth,"locus YLR357W, strain rsc2, active compounds read low",0.989
same,normalized growth,"locus YLR370C, strain arc18, active compounds read low",0.976
same,normalized growth,"locus YLR371W, strain rom2, active compounds read low",1.01
same,normalized growth,"locus YLR384C, strain iki3, active compounds read low",0.977
same,normalized growth,"locus YLR418C, strain cdc73, active compounds read low",0.864
same,normalized growth,"locus YML016C, strain PPZ1, active compounds read low",1
same,normalized growth,"locus YML032C, strain rad52, active compounds read low",0.965
same,normalized growth,"locus YML120C, strain ndi1, active compounds read low",0.976
same,normalized growth,"locus YML124C, strain tub3, active compounds read low",0.999
same,normalized growth,"locus YMR058W, strain fet3, active compounds read low",0.968
same,normalized growth,"locus YMR078C, strain ctf18, active compounds read low",1.01
same,normalized growth,"locus YMR125W, strain sto1, active compounds read low",0.966
same,normalized growth,"locus YMR129W, active compounds read low",0.973
same,normalized growth,"locus YMR205C, strain PFK2, active compounds read low",0.933
same,normalized growth,"locus YMR223W, strain ubp8, active compounds read low",0.959
same,normalized growth,"locus YMR231W, strain pep5, active compounds read low",0.976
same,normalized growth,"locus YMR263W, strain SAP30, active compounds read low",0.983
same,normalized growth,"locus YMR307W, strain GAS1, active compounds read low",0.74
same,normalized growth,"locus YNL067W, strain RPL9B, active compounds read low",0.969
same,normalized growth,"locus YNL071W, strain lat1, active compounds read low",0.982
same,normalized growth,"locus YNL183C, strain NPR1, active compounds read low",0.961
same,normalized growth,"locus YNL209W, strain ssb2, active compounds read low",0.983
same,normalized growth,"locus YNL233W, strain BNI4, active compounds read low",0.933
same,normalized growth,"locus YNL248C, strain rpa49, active compounds read low",0.978
same,normalized growth,"locus YNL250W, strain rad50, active compounds read low",1.01
same,normalized growth,"locus YNL271C, strain bni1, active compounds read low",1.01
same,normalized growth,"locus YNL298W, strain CLA4, active compounds read low",1.03
same,normalized growth,"locus YNL307C, strain MCK1, active compounds read low",1.01
same,normalized growth,"locus YNL322C, strain KRE1 (second series), active compounds read low",0.952
same,normalized growth,"locus YNR049C, strain mso1, active compounds read low",0.995
same,normalized growth,"locus YNR052C, strain pop2, active compounds read low",0.986
same,normalized growth,"locus YOL012C, strain htz1",0.829
same,normalized growth,"locus YOL147C, strain pex11, active compounds read low",1
same,normalized growth,"locus YOR001W, strain rrp6, active compounds read low",0.996
same,normalized growth,"locus YOR061W, strain CKA2, active compounds read low",1
same,normalized growth,"locus YOR069W, strain VPS5, active compounds read low",1
same,normalized growth,"locus YOR070C, strain gyp1, active compounds read low",0.993
same,normalized growth,"locus YOR080W, strain dia2, active compounds read low",0.967
same,normalized growth,"locus YOR083W, strain WHI5, active compounds read low",0.979
same,normalized growth,"locus YOR106W, strain vam3, active compounds read low",0.979
same,normalized growth,"locus YOR136W, strain idh2, active compounds read low",1.02
same,normalized growth,"locus YOR144C, strain elg1, active compounds read low",1.01
same,normalized growth,"locus YOR184W, strain ser1, active compounds read low",0.846 (active)
same,normalized growth,"locus YOR231W, strain MKK1, active compounds read low",0.958
same,normalized growth,"locus YOR265W, strain rbl2, active compounds read low",0.999
same,normalized growth,"locus YOR270C, strain vph1, active compounds read low",0.897
same,normalized growth,"locus YOR290C, strain snf2, active compounds read low",0.947
same,normalized growth,"locus YOR316C, strain cot1, active compounds read low",1
same,normalized growth,"locus YPL051W, strain arl3, active compounds read low",0.976
same,normalized growth,"locus YPL055C, strain LGE1, active compounds read low",0.937
same,normalized growth,"locus YPL078C, strain atp4, active compounds read low",0.999
same,normalized growth,"locus YPL106C, strain sse1, active compounds read low",0.969
same,normalized growth,"locus YPL240C, strain hsp82, active compounds read low",0.982
same,normalized growth,"locus YPL256C, strain CLN2, active compounds read low",0.991
same,normalized growth,"locus YPR119W, strain clb2, active compounds read low",1.01
same,normalized growth,"locus YPR141C, strain kar3, active compounds read low",1
same,normalized growth,"locus YPR163C, strain tif3, active compounds read low",1.02
same,normalized growth,"locus YPR167C, strain met16, active compounds read low",0.98
same,normalized growth,"strain wtn01, active compounds read low",1.04
